PI5P4Ka inh: inhibitors of human PI5P4K alpha. P48426. PI5P4Kalpha enzyme, ADP-Glo luminescence, 60 min; stronger effect = lower value. max response, %. hit rate 1.2% among 330,000. AID 652105; active = max response of -50% or lower; inconclusive = between -30% and -50%; inactive = -30% or higher; note: value at the top dose of about 77 µM; % is set by controls: 0 for no effect and ±100 for the full control effect
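ADP-Glo luminescence end-point read after a 60 min room-temperature kinase reaction of PI5P4Kalpha plus substrate, initiated with ATP at 5 microM final. Buffer: 0.038 M HEPES pH 7.4, EGTA, 0.1% CHAPS, 5% DMSO.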
POLB inh: DNA polymerase beta (human) inhibition. P06746. Pol beta primer extension/strand displacement, fluorescence kinetic. Potency, µM (highest dose often 114 µM), inactives show top-dose activity change, negative = inhibition, usual class: inhibitors. hit rate 1.3% among 340,000. AID 485314; note: potency is the fitted concentration of half-maximal effect; % is set by controls: 0 for no effect and ±100 for the full control effect
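Preincubation: enzyme (10 nM) with compound, 15 min, RT. Reaction: substrate added to 50 nM final. Reads: 0 and 10 min. Analysis: normalized, Hill fit.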
PI4K2A block: inhibitors of human PI4K2A | Q9BTU6 | purified PI4K2A, ADP-Glo luminescence, 1 h; stronger effect = lower value | activity change, negative = inhibition, % at 76.9 µM | hit rate 0.13% among 420,000 | AID 1346378; in the data active = activity change below about -50%; inconclusive = mostly about -30% to -49%;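 note: -100% = wells without enzyme as full effect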
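ADP-Glo luminescence measured ADP generated by PI4K2A enzyme (4 ug/mL before mixing) with 1.2 mM PI substrate (pre-mix) and 300 microM ATP (pre-mix). Tris pH7.5 buffer with MgCl2, Triton X-100; 1 h reaction at ambient temperature.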
Pol eta inh: blocks human DNA polymerase eta activity. recombinant Pol eta, fluorescent DNA replication assay. Potency, µM (highest dose often 114 µM), for inactives: top-dose activity change, negative = inhibition, actives largely listed as inhibitors. hit rate 1.2% among 390,000; note: potency is the fitted concentration of half-maximal effect; % is set by controls: 0 for no effect and ±100 for the full control effect
Target sequence (Q9Y253 whole entry, looked up): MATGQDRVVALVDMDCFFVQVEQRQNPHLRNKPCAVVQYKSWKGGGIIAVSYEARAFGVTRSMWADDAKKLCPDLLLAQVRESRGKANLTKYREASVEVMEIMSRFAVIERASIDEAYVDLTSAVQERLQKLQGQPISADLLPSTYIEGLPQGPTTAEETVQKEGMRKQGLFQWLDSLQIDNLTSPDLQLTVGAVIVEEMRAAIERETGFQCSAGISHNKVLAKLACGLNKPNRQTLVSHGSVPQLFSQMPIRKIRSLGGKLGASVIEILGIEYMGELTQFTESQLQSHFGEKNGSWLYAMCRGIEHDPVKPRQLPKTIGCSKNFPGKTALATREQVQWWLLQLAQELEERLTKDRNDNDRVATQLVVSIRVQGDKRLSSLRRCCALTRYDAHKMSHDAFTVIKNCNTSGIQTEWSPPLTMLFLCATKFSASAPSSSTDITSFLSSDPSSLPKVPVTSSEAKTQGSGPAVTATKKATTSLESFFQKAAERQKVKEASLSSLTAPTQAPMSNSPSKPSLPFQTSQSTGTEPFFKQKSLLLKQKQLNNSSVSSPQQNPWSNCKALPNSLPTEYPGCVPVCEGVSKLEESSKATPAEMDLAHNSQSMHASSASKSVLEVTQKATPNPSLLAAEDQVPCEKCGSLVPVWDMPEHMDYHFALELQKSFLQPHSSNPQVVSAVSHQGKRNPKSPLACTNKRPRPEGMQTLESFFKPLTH
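Pol eta at 10 nM preincubated with compounds 15 min at room temperature; reaction started with fluorescent substrate (50 nM final) and read kinetically at 0 and 10 min.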
POLI inh: inhibitors of human DNA polymerase iota. Q9UNA4. Pol iota fluorescent replication assay, 10 min. Potency, µM (top dose mostly 115 µM), without a hit: at the highest dose activity, negative = inhibition, usual class: inhibitors. hit rate 1% among 390,000; note: potency is the fitted concentration of half-maximal effect
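Fluorescent replication assay read twice, at 0 min and 10 min after adding 50 nM (final) substrate. Enzyme (10 nM) and compounds were first incubated 15 min at room temperature; enzyme-free buffer wells were negative controls.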
Pol kappa inh: DNA polymerase kappa (human) inhibition. AID 588579. purified Pol kappa, fluorescent DNA synthesis assay, 10 min. Q9UBT6. hit rate 0.53% among 400,000. Potency, µM (top dose mostly 107 µM), for the others: at the top dose activity, negative = inhibition, actives largely listed as inhibitors; note: potency is the fitted concentration of half-maximal effect; % is set by controls: 0 for no effect and ±100 for the full control effect
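10 nM Pol kappa preincubated 15 min at room temperature with compounds, then reaction started with substrate at 50 nM final. Fluorescence read kinetically at 0 and 10 min; buffer-only wells served as negative control.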
* marks the source's active call; other numbers are inactive results; ? = inconclusive; nt = not tested or not shown; ! = not active in a repeat; [ ] = dose if it differs, or a comment. In the library only some 2.8% were active in any assay of this set; here they are far more common. Unless noted, calls come from the whole dose curve; as a rule, active = well fitted inhibition curve with a large enough effect; inconclusive = small, poorly fitted or top-dose-only effect, or another doubt; inactive = no such curve, though single readings can be large or run the other way.

SMILES	PI5P4Ka inh	POLB inh	PI4K2A block	Pol eta inh	POLI inh	Pol kappa inh
Cc1ccc(NC(=O)c2nc[nH]c2C(=O)N2CCOCC2)c(C(=O)c2ccccc2)c1	?	?	-1	-5%	79µM*	-14%
CCCCCCCCCCCC1=C(O)C(=O)C=C(O)C1=O	-62*	nt	-12	-1%	?	?
COc1ccc(NC(=O)Nc2cc(C)cc(C)c2)cn1	-4	7%	-3	-13%	5%	-6%
CCOC(=O)c1c(NC(=O)C2C3C=CC(C3)C2C(=O)O)sc2c1CC(C)CC2 (stereo not drawn)	-3	29%	1	-17%	28%	3%
CCC(=O)Nc1cc2c3c(c1)CCN3C(=O)CC2	0	38%	-2	8%	?	79µM*
CCOC(=O)C1=C(C)N=c2s/c(=C\c3ccc(OCC(=O)O)cc3)c(=O)n2C1c1ccccc1 (stereo not drawn)	?	-22%	-20	?	52%	-14%
Cc1ccc(C2=NN(C(=O)CCCC(=O)O)C(c3ccco3)C2)cc1 (stereo not drawn)	-14	89µM*	3	-12%	65%	-1%
CC(=O)NC1=CC(=O)c2nonc2C1=O	nt	nt	nt	nt	-84%	?
CC1=C(C(=O)O)N2C(=O)[C@@H](NC(=O)[C@H](N)C3=CCC=CC3)[C@H]2SC1	nt	nt	-3	nt	nt	nt
Cc1ccc(NC(=O)CSCn2nnc3c(=O)[nH]c(Cc4ccc(F)cc4)nc32)c(C)c1	nt	?	-2	-1%	?	?
Cc1ccc(-c2cc(-c3ccc(Cl)cc3)c(C#N)c(N)n2)o1	-93*	0%	3	-18%	-2%	-9%
COc1cc2c(Cc3ccccc3)cncc2cc1O	2	nt	1	0%	19%	89µM*
O=C(O)CCc1ccc(-c2cccs2)n1Cc1ccco1	nt	50µM*	-6	?	?	-8%
O=C(O)c1cc(-c2ccco2)[nH]n1	-13	28µM*	0	?	-9%	-3%
Cc1cnnc2ccccc12	nt	nt	nt	nt	-11%	-17%
O=C1C(c2[nH]c3ccc(S(=O)(=O)O)cc3c2O)=Nc2ccc(S(=O)(=O)O)cc21	nt	nt	nt	nt	25µM*	?
CCCC(=O)Nc1ccc(O)c(C(C)=O)c1	nt	nt	-1	nt	nt	nt
C=CCNc1nc(-c2ccc(O)c(C(N)=O)c2)cs1	-58*	13%	-12	-21%	?	-10%
COC(=O)c1sccc1NC(=O)Nc1cc(OC)ccc1OC	7	9%	3	?	11%	-4%
CCOc1ccccc1N(C)C(=O)c1sc2nc3n(c(=O)c2c1C)CCCC3	nt	-12%	-5	-10%	11%	-25%
C/C(=C(\CCO)SS/C(CCO)=C(\C)N(C=O)Cc1cnc(C)nc1N)N(C=O)Cc1cnc(C)nc1N	nt	nt	-2	nt	nt	nt
Cc1cc(C)c2c(c1)C1C=CCC1C(C(=O)O)N2 (stereo not drawn)	nt	nt	nt	nt	?	28µM*
CC(C)(C)N=Cc1c(O)ccc2oc3c(c12)CCCC3	-2	0%	-7	40µM*	?	-75%
O=C1N/C(=C\c2ccc(O)cc2)C(=O)c2ccccc21	nt	2%	-50*	25µM*	20µM*	-17%
COc1ccc(/C=N/NC(=O)c2cc3c(ccc4ccccc43)o2)cc1OC	0	-20%	-3	1%	9%	-2%
SMILES	PI5P4Ka inh	POLB inh	PI4K2A block	Pol eta inh	POLI inh	Pol kappa inh
C(=C\c1ccnc2ccccc12)/c1cc2c3c(c1)CCCN3CCC2	nt	nt	nt	nt	-12%	-11%
COC(=O)C1=CN(c2ccc3c(c2)OCO3)C(N)=C(C#N)C1c1ccccc1 (stereo not drawn)	-19	nt	1	nt	nt	nt
COC(=O)c1cc(O)cc(OC)c1C(=O)c1c(O)cc(C)cc1O	2	?	1	35µM*	71µM*	?
O=C(/C=C/c1cc[n+](CC(=O)c2ccc3cccc4c3c2CC4)cc1)c1ccc2cccc3c2c1CC3	-69*	12%	0	?	117%	-7%
O=C(Cc1ccc(F)cc1)NO	nt	nt	nt	nt	21%	-2%
CCc1ccc(S(=O)(=O)Nc2ccc(O)c3ccccc23)cc1	?	11%	-24	2%	?	-13%
CCOc1ccc(N2C(=O)c3n[nH]c(-c4cccs4)c3C2c2cccc(F)c2)cc1 (stereo not drawn)	nt	8%	0	nt	13µM*	1%
CN(C)c1ccc(C(=O)Oc2cc(O/N=[N+](\[O-])N(C)C)c([N+](=O)[O-])cc2[N+](=O)[O-])cc1	nt	nt	nt	nt	37%	-11%
O=C(CSc1nnc2c3ccccc3c3ccccc3c2n1)Nc1ccccc1F	?	11µM*	-5	32µM*	-16%	-25%
Cc1ccc(-c2cc(-c3ccc(C)o3)nc(N)c2C#N)cc1	-90*	6%	-3	-9%	?	-39%
Cc1ccc(NCC(O)Cn2cnc3c2c(=O)n(C)c(=O)n3C)cc1 (stereo not drawn)	7	13µM*	4	6%	195%	-11%
Cc1cc2oc(=O)cc(CN3CCCC3)c2cc1C	-6	nt	1	nt	nt	nt
COc1ccc(C(=O)CSc2ccc(-c3ccccc3)nn2)cc1	5	7%	-3	-8%	9%	-14%
COc1cc(C2Nc3cccc4cccc(c34)N2)ccc1OC(C)=O	?	-22%	?	14µM*	?	-19%
Cc1ccc(S(=O)(=O)/N=C2/C=C(Sc3ncn[nH]3)C(=O)c3ccccc32)cc1	-100*	?	-70*	3.5µM*	1.1µM*	-35%
Cc1ccc(C2=CCN(C)C(=O)N2c2ccc([N+](=O)[O-])cc2)cc1	nt	nt	-2	nt	nt	nt
CSC1=NC(=O)/C(=C\c2cccc3ccccc23)S1	-22	50µM*	3	-16%	25%	-5%
CC(C)(C)c1c(Cl)c(O)c(-c2ccccc2)c(=O)n1-c1ccccc1	3	11%	-3	9%	1.1µM*	-12%
CC(CC=O)CCCC(C)(C)O (stereo not drawn)	nt	nt	nt	nt	nt	8%[19.4 µM]
NC(=O)N(CCC(=O)O)c1ccccc1	-1	20µM*	3	?	-11%	-4%
O=C(NN1C(=O)c2ccc(-c3ccc4c(c3)C(=O)N(NC(=O)c3cccnc3)C4=O)cc2C1=O)c1cccnc1	?	?	2	50µM*	50µM*	-18%
